Here are results for 64 compounds from PubChem BioAssay AID1434 (Sanford-Burnham Center for Chemical Genomics, 2008).

In all, about 220,000 compounds went through this assay and about 1,600 (0.73%) were called active.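 The calls were made as follows: active = mean inhibition across duplicate retests at 20 µM reaching about 50% (limit read from the data); inactive = the rest, inconclusive results apart.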 For the sample, actives were picked, then their nearest neighbours and some compounds at random.

For this assay, the target named is Runt-related transcription factor 1 (Homo sapiens) + Core-binding factor subunit beta (Homo sapiens) (UniProt Q01196+Q13951). The assay can be described thus: inhibitors of RUNX1 Runt–CBFb-SMMHC binding, primary screen, biochemical, FRET, Cerulean-Runt, Venus-CBFb-SMMHC, uHTS (AID 1434).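 Also: 0% = DMSO wells and 100% = wells with excess untagged CBFb-SMMHC; inhibitors lower the FRET ratio by blocking Runt binding to CBFb-SMMHC.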 The note with it: Cerulean-Runt/Venus-CBFb-SMMHC FRET ratio 530/480, 1 h, at 20 µM, stronger effect = higher value.
Chain of Runt-related transcription factor 1 (Homo sapiens) + Core-binding factor subunit beta (Homo sapiens) (Q01196 whole entry, looked up): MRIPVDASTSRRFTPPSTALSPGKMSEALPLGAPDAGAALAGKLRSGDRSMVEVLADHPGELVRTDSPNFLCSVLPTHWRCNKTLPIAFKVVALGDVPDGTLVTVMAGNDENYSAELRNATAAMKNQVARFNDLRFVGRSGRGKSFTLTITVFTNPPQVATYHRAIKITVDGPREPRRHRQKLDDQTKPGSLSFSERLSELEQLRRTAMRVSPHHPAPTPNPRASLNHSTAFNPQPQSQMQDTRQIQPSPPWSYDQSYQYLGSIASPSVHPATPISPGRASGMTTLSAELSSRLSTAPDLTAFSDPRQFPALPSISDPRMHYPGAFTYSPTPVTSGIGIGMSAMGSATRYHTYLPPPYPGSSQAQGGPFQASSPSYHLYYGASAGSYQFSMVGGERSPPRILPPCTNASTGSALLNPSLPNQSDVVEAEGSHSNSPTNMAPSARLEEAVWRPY
Chain of Runt-related transcription factor 1 (Homo sapiens) + Core-binding factor subunit beta (Homo sapiens) (Q13951 whole entry, looked up): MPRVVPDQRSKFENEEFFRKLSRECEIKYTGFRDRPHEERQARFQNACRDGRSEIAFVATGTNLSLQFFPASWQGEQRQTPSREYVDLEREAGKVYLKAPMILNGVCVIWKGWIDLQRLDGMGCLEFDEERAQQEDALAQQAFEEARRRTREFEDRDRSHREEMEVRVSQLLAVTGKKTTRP

Broadly, the inhibition is the relative decrease from the control value, in per cent. Consider `O=C(CCc1ccccc1)Nc1ccc(NC(=O)C2CCCCC2)nc1`, for which the inhibition was -1% (inactive).
Still for that read-out and setting: the value for `O=C(CCc1n[nH]c(=O)[nH]c1=O)N/N=C/c1ccc(Br)o1` was -0.8% (inactive).
Take `c1ccc2cc3c(NCCN4CCOCC4)ccnc3cc2c1`: the inhibition was 78.2% (active). Moreover, the inhibition (retest duplicate average) was determined as 71.5%.
Turning to `COc1cccc(OCCCN2CCCCCC2)c1`, the inhibition was -44.8% (inactive).
Turning to `Cn1c(CO)cnc1SCc1ccccc1`, the inhibition was 3.5% (inactive).
For `CC(C)=C1C2CCC1C1C(=O)N(NC(=O)c3ccco3)C(=O)C21` (stereo not drawn), the inhibition was -1.2% (inactive).
For `CCc1ccc(CNC(=O)C2CC(=O)N(CCc3ccc(C)cc3)C2)cc1` (stereo not drawn), the inhibition was -1.7% (inactive).
On to `Nc1nc(Nc2ccccc2)nc(NCCO)c1[N+](=O)[O-]`, for which the inhibition was 0.8% (inactive).
For `CN(C)c1ccnc2sc(C(=O)c3ccccc3)c(N)c12`, the inhibition was 39.2% (inactive).
Regarding `CC(C)N(C)C(=O)CCc1nnc(CCc2c[nH]c3ccccc23)o1`, the inhibition was -1.1% (inactive).
For the compound `N/C(=N\OC(=O)CC1CCCCC1)c1ccccc1`, the inhibition is 3.7% (inactive).
Still for that read-out and setting: the value for `COc1ccc(C2/C=C\CN(S(=O)(=O)c3cccs3)CC(=O)N2Cc2ccc(F)cc2)cc1` (stereo not drawn) was 2.2% (inactive).
In the case of `O=C1CC2(CC(c3ccc(Cl)cc3)=NO2)C(=O)N1c1ccccc1` (stereo not drawn), the inhibition was 2.6% (inactive).
As to `CCOC(=O)Cc1csc(SCc2cc(=O)oc3cc(O)ccc23)n1`, the inhibition is 121% (active). Besides, the inhibition (retest duplicate average) amounted to 114%.
`CC(=O)c1c(C)[nH]c(C(=O)OCC(=O)Nc2cc(S(=O)(=O)N3CCCCC3)ccc2C)c1C`: the inhibition was -9.5% (inactive).
Turning to `COCc1ccc(C(=O)N2CCc3c([nH]c4ccccc34)C2c2ccccn2)s1` (stereo not drawn), the inhibition was 2.3% (inactive).
In the case of `Cc1cccc(NC(=S)NCc2ccc3[nH]c4c(c3c2)CCCC4)c1`, the inhibition is -0.9% (inactive).
`CCOC(=O)c1oc2c(CN3CCN(CCO)CC3)c(O)c(CC)cc2c(=O)c1-c1nc2ccccc2s1`: the inhibition is 47.8% (inactive).
For `COc1ccc(NC(=O)C(Br)C(C)C)cc1` (stereo not drawn), the inhibition is 2.9% (inactive).
As for `COc1ccc2c(CC(=O)OCC(=O)NC(N)=O)coc2c1`, the inhibition was 2.1% (inactive).
Turning to `O=c1c(-c2ccccc2)coc2cc(O)ccc12`, the inhibition is -4.05% (inactive).
As to `CCOc1ccc2cc(C#N)c(SCC(=O)OC)nc2c1`, the inhibition was -89.9% (inactive).
Same read-out and setting: next, `CC(C)c1cc(NCc2ccccn2)n2c(nc3ccccc32)c1C#N`: 29.3% (inactive); `C/C(CC1CC(C)(C)OC1=O)=N/Nc1nc(-c2ccccc2)cs1` (stereo not drawn): -0.6% (inactive).
In the case of `CCN(CC)c1ccc2oc(=O)c(C)nc2c1`, the inhibition was -81.6% (inactive).
For `CCOC(=O)c1c(NC(=S)Nc2ccccc2)sc2c1CCN(C)C2`, the inhibition is 159% (active). For the setting “retest duplicate average”, the inhibition worked out at 140%.
`Cc1cc(C)c(C#N)c(SCc2[nH]nc3c2C(c2ccccc2)C(C#N)=C(N)O3)n1` (stereo not drawn): the inhibition is -0.2% (inactive).
For `N#CC1=C(N)OC2=C(C(=O)CCC2)C1C1CC=CCC1` (stereo not drawn), the inhibition is 4.6% (inactive).
Turning to `Cc1cccn2c(=O)c3cc(C#N)c(=O)n(CCCN4CCOCC4)c3nc12`, the inhibition was 61.6% (active). Also, where the note is “retest duplicate average”, the inhibition was determined as 71.6%.
For `N#Cc1c(C(F)(F)F)cc(-c2ccc(Cl)cc2)nc1SCC(=O)O`, the inhibition is 0.8% (inactive).
In the case of `CCN(CC)CCC(c1cc(OC)c(OC)c(OC)c1)c1c(OC)cc(OC)c2c(-c3ccccc3)cc(=O)oc12` (stereo not drawn), the inhibition is 1.1% (inactive).
Same read-out and setting: the value for `C=CCn1c(COc2ccccc2)nnc1SCC(=O)NCC(=O)OCC` was 0.8% (inactive); that for `O=c1c2ccccc2c(-c2ccccc2)nn1Cc1ccccc1` was 1.4% (inactive).
The same measure, in the same setting: next, `CCC(C)(C)n1nnnc1C(c1cccs1)N1CCN(c2nc3ccccc3s2)CC1` (stereo not drawn): -1% (inactive).
On to `CCCNC(=O)c1c(N)n(-c2ccc(S(N)(=O)=O)cc2)c2nc3ccccc3nc12`, for which the inhibition was 80.5% (active). Further, under “retest duplicate average”, the inhibition came out at 104%.
`COc1cc(C(=O)N2C(=O)c3cccc(N)c3C2=O)cc(OC)c1OC`: the inhibition was 87.1% (active). In addition, the inhibition (retest duplicate average) stood at 51.3%.
For `CN(C)NC(=O)c1csnc1-c1c(Cl)cccc1Cl`, the inhibition is 6% (inactive).
As to `COCc1cc(=O)oc2cc(NS(=O)(=O)c3ccc(C)cc3)ccc12`, the inhibition was 80.2% (active). For the same compound, the inhibition (retest duplicate average) came out at 71.8%.
Turning to `O=C(c1ccc(C(F)(F)F)cc1)C1CCCN(C(=O)c2csnn2)C1` (stereo not drawn), the inhibition was 5.6% (inactive).
With `Cc1ccc(-n2c(=O)c(C#N)cc3c(=O)n4ccccc4nc32)cc1C`, the inhibition was 58.7% (active). The inhibition (retest duplicate average) stood at 72.9%.
For the compound `O=C(COC(=O)/C=C/c1ccc2c(c1)OCO2)NC1CCS(=O)(=O)C1` (stereo not drawn), the inhibition was 0.9% (inactive).
As for `CC(=O)Nc1cc2ccc(OC(C)=O)cc2oc1=O`, the inhibition is 58.6% (active). Moreover, where the note is “retest duplicate average”, the inhibition came to 119%.
On to `COC(=O)C1=CN(C)C=C(C(=O)OC)C1c1ccc(Cl)cc1Cl`, for which the inhibition was 60.9% (active). Also, for the setting “retest duplicate average”, the inhibition worked out at 91.8%.
With `COc1ccc(CCNC(=O)Cn2c(=O)n(CC3CCCO3)c(=O)c3ccccc32)cc1OC` (stereo not drawn), the inhibition was -0.7% (inactive).
Same read-out and setting: the value for `Cc1ccc(C)c(Cn2nnc3c(=O)[nH]c(C(=O)Nc4ccc(F)cc4)nc32)c1` was 1.2% (inactive).
As for `CCN1CC=C2C(C#N)=C(N)C(C#N)(C#N)[C@H](c3ccoc3)[C@H]2C1`, the inhibition is -20.7% (inactive).
Turning to `CC1CC(C)CN(S(=O)(=O)c2cccc(C(=O)N3C(=O)c4cccc(N)c4C3=O)c2)C1` (stereo not drawn), the inhibition was 61.6% (active). Besides, the inhibition (retest duplicate average) is 72.9%.
The like results for `COc1ccc(C2CC(c3cccs3)=NN2c2ccccc2)cc1` (stereo not drawn) were, in that order, 91% (active) and 53.7%.
As to `CCOc1cc(NC(=O)CCl)c(OCC)cc1NC(C)=O`, the inhibition is 1.1% (inactive).
Consider `Cc1nc2c(c(=O)n1Cc1ccco1)c1nc3ccccc3nc1n2Cc1ccccc1`, for which the inhibition is 51.6% (active). The inhibition (retest duplicate average) is 50.7%.
With `C#CCNC(=O)C1=C[C@@H](c2ccccc2)[C@H](CCCO)[C@@H](OCC)O1`, the inhibition is 1.4% (inactive).
Take `COCCn1c(=O)[nH]c2cc(C(=O)NCc3cccnc3)ccc2c1=O`: the inhibition was -3.4% (inactive).
For `O=c1[nH]c(CN2CCN(S(=O)(=O)c3ccc4c(c3)OCCO4)CC2)nc2sc3c(c12)CCCC3`, the inhibition is -6.3% (inactive).
Still for that read-out and setting: the value for `CC(=O)Nc1ccc(Sc2ccccc2C(=O)N2CCCC2)cn1` was -3.9% (inactive).
Take `COc1ccc(Cc2nnc(NC(=O)c3cc(OC)c(OC)c(OC)c3)s2)cc1OC`: the inhibition was -2% (inactive).
On the same count and under the same terms, the value for `CC/C(=N\NC(=O)c1ccccc1Cl)c1ccc(Br)s1` was -0.6% (inactive).
On to `COCCCn1c2nc3ccccc3nc2c2c(=O)n(Cc3ccc(Cl)cc3)c(C)nc21`, for which the inhibition was 7.3% (inactive).
With `Cc1cc2c(cc1C)[n+](C)cn2CC(O)COCC1CC=CCC1` (stereo not drawn), the inhibition was 7.6% (inactive).
`CCOC(=O)c1cc2n(c1N)-c1ccccc1C2=O`: the inhibition is 2.2% (inactive).
With `Cc1ccc(C2Nc3ccccc3C(=O)N2CCN2CCNC2=O)cc1` (stereo not drawn), the inhibition was 2.4% (inactive).
Regarding `O=c1oc2c(CN3CCCCC3)c(O)ccc2c2c1CCCCC2`, the inhibition was 93.5% (active). Further, the inhibition (retest duplicate average) was 148%.
With `CCCn1c(N)c(C(=O)CSc2nnc(-c3cccnc3)n2-c2ccc(C)cc2C)c(=O)[nH]c1=O`, the inhibition was 0.2% (inactive).
For the compound `COc1ccc(CCN=C2SCC(=O)N2Cc2ccccc2)cc1OC`, the inhibition was -0.6% (inactive).
`O=C(CN1CCc2ccccc21)NC(c1ccccc1)c1ccccc1`: the inhibition was -0.8% (inactive).
